CBFb RUNX1 block – blocks binding between human CBF-beta and RUNX1; 230,000 tested, under 10 active; Potency, µM (titrated, usually from 59.8 µM), for inactives: top-dose activity, negative = inhibition, hits mostly inhibitors; AlphaScreen CBFb-His/RUNX1-biotin binding, biochemical; Q01196+Q13951; note: % of control where 0% means no effect
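AlphaScreen proximity signal reports loss of binding between His-tagged CBF-beta and biotin-labelled RUNX1, each at 30 nM. Proteins are pre-associated for 20 minutes, compounds added for 15 minutes, then beads for 90 minutes, all at ambient temperature.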
HPGD block – blocks human HPGD enzyme activity | actives 4.3% (n = 150,000) | Potency, µM, for inactives: at the highest dose activity change, negative = inhibition, actives largely listed as inhibitors | purified HPGD, NADH fluorescence kinetic, PGE2 substrate | P15428; active = well fitted inhibition curve with a large enough effect, not every such curve was filed as active; inconclusive = small, poorly fitted or top-dose-only effect, or another doubt; inactive = no such curve, though single readings can be large or run the other way; note: potency is the fitted concentration of half-maximal effect; % is set by controls: 0 for no effect and ±100 for the full control effect
Target sequence (P15428 whole entry, looked up): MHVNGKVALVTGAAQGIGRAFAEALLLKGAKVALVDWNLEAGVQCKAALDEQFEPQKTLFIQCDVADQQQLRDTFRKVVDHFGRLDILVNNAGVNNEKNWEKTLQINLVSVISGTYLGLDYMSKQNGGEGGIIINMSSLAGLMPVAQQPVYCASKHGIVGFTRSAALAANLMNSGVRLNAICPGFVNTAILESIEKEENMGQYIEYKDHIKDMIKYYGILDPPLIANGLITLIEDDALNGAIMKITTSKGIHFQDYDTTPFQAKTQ
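NADH formation kinetics: reaction with 30 uM PGE2 and 1 mM NAD+ (final), 20 nM enzyme, Tris-HCl pH 8 with Tween 20, after 15 min compound preincubation at room temperature. Fluorescence change, last versus first of five reads.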
HttQ103 aggreg – inhibitors of mutant huntingtin aggregate formation in PC12 cells; PC12 HttQ103-GFP aggregates, Acumen cytometry, 40 h; Potency, µM (doses to about 46.1 µM), for inactives: top-dose activity change, negative = inhibition, most hits filed as inhibitors; actives 1.1% (n = 220,000); AID 1688; note: potency is the fitted concentration of half-maximal effect; % is set by controls: 0 for no effect and ±100 for the full control effect; nearly all actives have a fitted effect of over 60% in size
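PC12/HTTQ103-GFP, ecdysone-inducible; teb 100 nM; cpd qHTS titration; GFP aggregates read on laser cytometer, Ex 488/Em 500-530 nm.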
ALDH1A1 block – blocks purified human ALDH1A1 activity. P00352. actives 7.3% (n = 220,000). Potency, µM (highest dose often 75.3 µM), without a hit: at the top dose activity, negative = inhibition, most hits filed as inhibitors. Purified ALDH1A1, NADH fluorescence, propionaldehyde substrate. AID 1030; active = well fitted inhibition curve with a large enough effect, not every such curve was filed as active; inconclusive = small, poorly fitted or top-dose-only effect, or another doubt; inactive = no such curve, though single readings can be large or run the other way;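 note: potency is the fitted concentration of half-maximal effect; plate controls were no enzyme wells and a reference inhibitor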
Target sequence (P00352 whole entry, looked up): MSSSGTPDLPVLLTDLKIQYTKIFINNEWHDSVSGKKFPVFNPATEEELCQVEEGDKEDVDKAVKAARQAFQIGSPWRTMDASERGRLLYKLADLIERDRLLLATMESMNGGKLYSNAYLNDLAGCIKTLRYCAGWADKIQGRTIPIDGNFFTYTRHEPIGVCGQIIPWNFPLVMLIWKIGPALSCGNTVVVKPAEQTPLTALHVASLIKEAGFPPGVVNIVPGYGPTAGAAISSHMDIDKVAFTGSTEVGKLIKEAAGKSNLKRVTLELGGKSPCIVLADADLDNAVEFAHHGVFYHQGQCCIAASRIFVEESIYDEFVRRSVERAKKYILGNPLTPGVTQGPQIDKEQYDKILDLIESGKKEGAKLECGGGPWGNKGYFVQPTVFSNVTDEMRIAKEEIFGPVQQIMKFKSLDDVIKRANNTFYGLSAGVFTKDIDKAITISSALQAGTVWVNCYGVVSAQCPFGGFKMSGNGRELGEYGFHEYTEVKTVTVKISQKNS
KDM4E inh – inhibitors of human JMJD2E histone demethylase; B2RXH2; JMJD2E catalytic domain, FDH-coupled NADH fluorescence (FDH is formaldehyde dehydrogenase); Potency, µM (doses to about 57.1 µM), without a hit: at the top dose activity change, negative = inhibition, hits mostly inhibitors; actives 1.6% (n = 230,000); AID 2147; active = well fitted inhibition curve with a large enough effect, not every such curve was filed as active; inconclusive = small, poorly fitted or top-dose-only effect, or another doubt; inactive = no such curve, though single readings can be large or run the other way;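 note: potency is the fitted concentration of half-maximal effect; 0% = wells with enzyme and -100% = buffer wells without enzyme; nearly all actives have a fitted effect of over 50% in size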
HTT ATP protect – protects HTT-Q103 PC12 cells, measured by ATP. PC12 HTT-Q103 induced, cytoprotection, ATP luminescence, 40 h. AID 1471. Potency, µM (series often up to 56.4 µM), for the others: cytoprotection (ATP increase), most hits filed as activators. actives 0.14% (n = 230,000); note: potency is the fitted concentration of half-maximal effect; % of control where 0% means no effect; nearly all actives have a fitted effect of over 45% in size
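Compounds were screened for protection of PC12 cells against cell death after tebufenozide induction (100 nM final) of mutant Huntingtin exon 1 (Q103) fused to GFP.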
* hit, by the source's call; u = inconclusive; x = not tested or not shown; [ ] = another dose, or the depositor's remark. Compounds with a hit are over-represented: about 9.8% of the library has one in this group of screens. Unless noted, calls come from the whole dose curve; as a rule, active = well fitted curve in the direction sought with a large enough effect; inconclusive = small, poorly fitted or top-dose-only effect, or another doubt; inactive = no such curve, though single readings can be large; an effect the other way counts as inactive or inconclusive.

SMILES | CBFb RUNX1 block | HPGD block | HttQ103 aggreg | ALDH1A1 block | KDM4E inh | HTT ATP protect
CC[C@@H](C)C(NC(=O)OC(C)(C)C)c1cn([C@@H](Cc2cc3ccccc3[nH]2)C(=O)N2CCN(C(=O)OC(C)(C)C)CC2)nn1 (stereo not given in full) | 3% | x | -1%[9.22 µM] | -11% | -9% | -1%[10 µM]
O=C(NNc1ccc([N+](=O)[O-])cc1[N+](=O)[O-])C1C2CCCCC21 (stereo not given) | -2% | -8% | -17% | -4% | 5% | x
CC(C)C(=O)Nc1cccc(NC(=S)NC(=O)c2ccc(Cl)cc2)c1 | 5% | -8% | -31% | 10µM* | 7% | -43%
CCOc1ccc(C(C)(C)C)cc1S(=O)(=O)N1CCOCC1 | 8% | -3% | u | 3.2µM* | 0% | 0%[0.074 µM]
COc1ccc(NS(=O)(=O)c2ccc(N/N=C(\C)c3ccncc3)c([N+](=O)[O-])c2)cc1 | -2% | 6.3µM* | 0% | 1% | -6% | -10%[0.074 µM]
COc1ccc(CCNCc2csc3nc4ccccc4n23)cc1OC | -2% | -8% | 7.1µM* | -5% | -4% | -18%
O=C(CSc1nncn1-c1cccnc1)N(c1ccccc1)c1ccccc1 | 16% | x | 2%[9.22 µM] | 16µM* | 9% | 9%[10 µM]
Cc1ccc(NC(=O)c2cccc(N3C(=O)CCC3=O)c2)nc1 | 11% | -14% | -3% | 2% | 10% | -28%
COC(=O)c1ccccc1NC(=S)NC(=O)c1ccccc1 | 0% | u | 9% | u | u | -11%
COc1ccc(CCNC(=O)CCCn2c(SCC(N)=O)nc3cc4c(cc3c2=O)OCO4)cc1OC | -1% | x | 27% | -9% | 0% | -25%[10 µM]
Cc1cc2[nH]c(=S)[nH]c2cc1C | 6% | 14µM* | -4% | 28µM* | u | 32%[10 µM]
CCOC(=O)C1C(=O)C=C(c2ccc(Br)cc2)CC1c1ccco1 (stereo not given) | 5% | -14% | -25% | 16µM* | 1% | -23%
CCc1ccc(NC(=S)N2CCCCCCC2)cc1 | 12% | x | -4% | 5% | 11% | -23%[10 µM]
CC(C)(C)NC(=O)NC(=O)CSc1nncs1 | 1% | x | -12% | -2% | 9% | -2%
Cc1ccc(-c2nc(CSCC(=O)N3CCN(C(=O)c4ccco4)CC3)c(C)o2)cc1 | 5% | -15% | -18% | 22µM* | -9% | -15%
CN(C(=O)c1cccs1)c1ccc(OCC(=O)Nc2ccc(C(=O)O)cc2)cc1 | -1% | x | u | x | 6% | 0.89µM*
Cc1ccc(S(=O)(=O)n2nc(OC(=O)c3ccco3)cc2N)cc1 | x | x | x | x | x | -17%[10 µM]
COc1cc2[nH]c3c(N4CCN(c5ccccn5)CC4)ncnc3c2cc1OC | -15% | u | 20µM* | u | u | -165%[0.074 µM]
Cc1ccc(Oc2ccc(NC(=O)c3ccco3)cc2)cc1 | 5% | u | 22µM* | u | 9% | -25%
CCCNC(=O)c1ccccc1C(=O)NC1(C(=O)NCCC)CCCC1 | 3% | x | 6%[9.22 µM] | x | 1% | 5%[10 µM]
Cc1nn(-c2ccc(Cl)cc2)c2sc(C(=O)N3CCN(C(=O)c4ccco4)CC3)cc12 | 6% | -13% | 12% | 3% | -2% | u
c1ccc(-c2ccc(C3=Nn4c(Cn5nnc6ccccc65)nnc4SC3)cc2)cc1 | -19% | 18µM* | 27% | 28µM* | -9% | -42%
Cc1cc2oc3c(c(=O)c2cc1C)C(c1ccc(C(C)C)cc1)N(CCCN1CCOCC1)C3=O (stereo not given) | 4%[2.36 µM] | -19% | 8% | 4µM* | 2% | -17%
Cc1cc(NC(=O)CSc2nnc(-c3ccoc3C)n2N)no1 | -5% | -2% | 16% | -5% | 3% | -8%
Cn1nc(C(=O)Nc2ccc(S(=O)(=O)NCc3ccco3)cc2)c2ccccc2c1=O | -3% | x | 10%[9.22 µM] | x | -1% | 10%[10 µM]
SMILES | CBFb RUNX1 block | HPGD block | HttQ103 aggreg | ALDH1A1 block | KDM4E inh | HTT ATP protect
COc1ccc(C(=O)N2CCC3(CCN(Cc4ccc(C#N)cc4)CC3)CC2)cc1 | x | -2% | x | -7% | x | -1%
CCOCC(=O)O | 12%[21.7 µM] | -3% | x | 9% | x | -15%
CN1CCN(NC(=O)c2cccc(C(F)(F)F)c2)CC1 | 5% | x | -1%[9.22 µM] | x | -7% | 15%[10 µM]
O=C1C2=CC[C@H]3C(=O)N(c4cccc(Oc5ccccc5)c4)C(=O)[C@@H]3[C@@H]2[C@H](O)[C@@H]2O[C@H]12 | 1%[13.1 µM] | x | x | -3%[13.5 µM] | x | u
O=C1/C(=C/c2ccccc2O)SC(=S)N1Cc1cccnc1 | -13% | 2.8µM* | 9% | 7.5µM* | -20% | -28%[10 µM]
CCOC(=O)c1ccc(NC(=O)N2CCN(C(=O)C3CCCO3)CC2)cc1 (stereo not given) | 7% | x | 5%[9.22 µM] | -11% | 1% | -3%[10 µM]
CC1CCC(C(C)C)C(OC(=O)C[n+]2cc(-c3ccc(Cl)cc3)n3c2CCCCC3)C1 (stereo not given) | 10% | x | 13µM* | 9% | 10% | 3%[10 µM]
COc1ccc(/C=N/n2c(-c3cc(C)[nH]n3)n[nH]c2=S)cc1 | -3% | x | -3%[9.22 µM] | x | -14% | -4%[10 µM]
COc1ccc(C(=O)NN2C(=O)C3C4C=CC(O4)C3C2=O)cc1 (stereo not given) | 2% | 4% | -6% | 7.9µM* | -4% | -13%
COc1ccc2c(c1)C(=O)[C@H](OC(=O)NCCc1ccc(OC)c(OC)c1)[C@@H](c1ccc(OC)c(Br)c1)O2 | 2% | -6% | x | -7% | -5% | u
Cc1noc2ncnc(Sc3ccccc3Cl)c12 | -21% | -11% | 5µM* | -16% | -4% | -83%
O=C(CC(Nc1ccccc1)C(=O)O)c1ccccc1 (stereo not given) | -1% | -12% | 15% | 1.8µM* | -3% | -100%[10 µM]
COC(=O)c1cc(NC(=O)Cc2ccc(OC)cc2)cc(C(=O)OC)c1 | 0% | -15% | 13% | 0.89µM* | 2% | -2%
O=C1CN2CCN(CC2)CC(=O)Nc2ccc(cc2)S(=O)(=O)c2ccc(cc2)NC(=O)CN2CCN(CC2)CC(=O)Nc2ccc(cc2)S(=O)(=O)c2ccc(cc2)N1 | x | -14% | x | 1.6µM* | x | -14%[10 µM]
CC(C)CC(=O)Nc1nnc(SCC(=O)NCc2ccc3c(c2)OCO3)s1 | -4% | x | -12% | 2% | 3% | -21%
Cc1nc(-c2cccc(Br)c2)ccc1C(=O)O | 3% | x | -12% | -3% | -16% | -47%
O=[N+]([O-])c1ccc(Nc2nc3ccccc3s2)cc1 | x | -29% | x | 1.4µM* | x | -2%[10 µM]
O=C(NCc1cccc(C(F)(F)F)c1)C1CC(c2ccc(C(F)(F)F)cc2)=NO1 (stereo not given) | 25% | x | -13%[9.22 µM] | x | 3% | 19%[10 µM]
Cc1ccc(C)c(Cn2nnc3c(=O)[nH]c(C4CCCN(C(=O)C5CCCCC5)C4)nc32)c1 (stereo not given) | 3% | 6.3µM* | 5% | 13µM* | -7% | -1%
Cc1cc(OC(=O)c2c(C)cc(O)cc2O)cc(O)c1C(=O)O | -3% | 16µM* | x | -13% | -7% | -43%
COc1ccc(/C=C2\COc3ccccc3C2=O)cc1OC | 8% | u | -6% | u | 0% | 33%[0.074 µM]

Bioassay records: PubChem BioAssay, National Center for Advancing Translational Sciences (NCATS)
